This passage reports binding signal results from PMC7862700, “An all-to-all approach to the identification of sequence-specific readers for epigenetic DNA modifications on cytosine”.

What all share (assay): DAPPL (digital affinity profiling via proximity ligation, sequencing); 10 mM Tris-HCl pH 7.5, 50 mM NaCl, 1 mM DTT, 4% glycerol, room temperature, 30 min; GST-TFs on glutathione beads, 16-mer random dsDNA library, 0.1% formaldehyde crosslink after washing; high values mean tight binding
Common to all, as to conditions: protein: recombinant; tags: N-terminal GST; dsDNA, one strand shown

The target in test [1] is T1, FLI1 (Homo sapiens, UniProt Q01543 1-452).
T1 sequence: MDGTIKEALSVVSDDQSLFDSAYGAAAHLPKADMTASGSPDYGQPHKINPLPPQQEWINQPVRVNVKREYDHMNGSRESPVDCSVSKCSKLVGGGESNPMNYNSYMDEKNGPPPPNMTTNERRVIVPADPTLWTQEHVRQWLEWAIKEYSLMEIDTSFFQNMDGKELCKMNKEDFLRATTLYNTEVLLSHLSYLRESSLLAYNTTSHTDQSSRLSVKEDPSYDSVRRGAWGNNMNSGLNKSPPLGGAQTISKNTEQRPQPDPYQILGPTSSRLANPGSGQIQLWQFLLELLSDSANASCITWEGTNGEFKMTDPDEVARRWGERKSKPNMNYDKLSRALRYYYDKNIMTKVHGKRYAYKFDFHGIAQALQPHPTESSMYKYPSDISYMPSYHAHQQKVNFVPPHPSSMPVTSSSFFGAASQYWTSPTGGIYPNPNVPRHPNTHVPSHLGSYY
In a few lines:
(§1)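 A tag-only sample was pooled with DNA-barcoded human transcription factors that had been expressed in yeast as GST fusions and captured on glutathione beads. The pools were incubated for 30 min at room temperature with 200 nmole of a random double-stranded 16-mer DNA library in Tris/NaCl/DTT/glycerol buffer, then washed, crosslinked with 0.1% formaldehyde, proximity-ligated (BsaI/T4 ligase, 1 h, 37 °C), PCR-amplified and sequenced on an Illumina NextSeq500. Binding signal is each hexamer's read frequency for a factor divided by its frequency for the tag-only sample.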

The target in test [2] is T2, ELK1 (Homo sapiens, UniProt P19419 1-428).
T2 sequence: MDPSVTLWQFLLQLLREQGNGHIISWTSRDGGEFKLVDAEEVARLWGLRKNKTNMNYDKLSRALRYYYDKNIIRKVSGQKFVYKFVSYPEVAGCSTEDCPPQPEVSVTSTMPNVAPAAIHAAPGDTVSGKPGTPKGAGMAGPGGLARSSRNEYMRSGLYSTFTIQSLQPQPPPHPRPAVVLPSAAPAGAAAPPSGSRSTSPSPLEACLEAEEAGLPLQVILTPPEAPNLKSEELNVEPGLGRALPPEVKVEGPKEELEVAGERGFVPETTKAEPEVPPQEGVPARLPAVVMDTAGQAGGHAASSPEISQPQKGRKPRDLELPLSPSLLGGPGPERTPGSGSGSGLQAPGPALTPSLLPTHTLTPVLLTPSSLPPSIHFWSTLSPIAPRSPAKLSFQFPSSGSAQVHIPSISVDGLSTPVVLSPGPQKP
The method, boiled down: as §1

Test [3] deals with T3, GABPA (Homo sapiens, UniProt Q06546 1-454).
T3 sequence: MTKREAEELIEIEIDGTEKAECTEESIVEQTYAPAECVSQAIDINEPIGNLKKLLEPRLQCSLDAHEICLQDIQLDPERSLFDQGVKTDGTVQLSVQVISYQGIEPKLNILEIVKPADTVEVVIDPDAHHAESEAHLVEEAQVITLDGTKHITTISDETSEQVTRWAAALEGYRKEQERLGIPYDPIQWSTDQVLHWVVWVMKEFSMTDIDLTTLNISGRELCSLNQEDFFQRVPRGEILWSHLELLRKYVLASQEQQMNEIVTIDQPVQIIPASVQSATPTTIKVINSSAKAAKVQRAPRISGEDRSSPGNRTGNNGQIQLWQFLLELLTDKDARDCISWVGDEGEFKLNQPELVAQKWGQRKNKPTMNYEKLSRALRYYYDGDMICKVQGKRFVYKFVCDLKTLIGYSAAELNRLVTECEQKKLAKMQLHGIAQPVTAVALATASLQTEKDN
The method, boiled down:
as §1

Test [4] has as its target T4, ERG (Homo sapiens, UniProt P11308 1-479).
T4 sequence: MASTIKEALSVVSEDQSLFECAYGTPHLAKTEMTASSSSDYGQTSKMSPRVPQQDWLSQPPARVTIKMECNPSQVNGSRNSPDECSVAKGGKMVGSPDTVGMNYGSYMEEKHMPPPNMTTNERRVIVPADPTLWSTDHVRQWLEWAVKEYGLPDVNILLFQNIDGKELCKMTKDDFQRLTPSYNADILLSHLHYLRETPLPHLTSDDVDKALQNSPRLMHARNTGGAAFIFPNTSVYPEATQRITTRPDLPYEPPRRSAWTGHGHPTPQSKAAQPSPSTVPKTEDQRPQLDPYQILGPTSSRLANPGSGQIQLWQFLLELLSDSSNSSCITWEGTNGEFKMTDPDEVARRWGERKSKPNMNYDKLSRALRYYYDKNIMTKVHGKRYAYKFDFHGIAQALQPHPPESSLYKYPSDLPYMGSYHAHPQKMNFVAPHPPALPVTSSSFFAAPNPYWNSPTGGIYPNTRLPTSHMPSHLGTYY
The method, boiled down:
as §1

Test [5] deals with ELF1 (Homo sapiens, UniProt P32519 1-619). In a few lines:
as §1

For test [6], the target named is T5, EHF (Homo sapiens, UniProt Q9NZC4 1-300).
T5 sequence: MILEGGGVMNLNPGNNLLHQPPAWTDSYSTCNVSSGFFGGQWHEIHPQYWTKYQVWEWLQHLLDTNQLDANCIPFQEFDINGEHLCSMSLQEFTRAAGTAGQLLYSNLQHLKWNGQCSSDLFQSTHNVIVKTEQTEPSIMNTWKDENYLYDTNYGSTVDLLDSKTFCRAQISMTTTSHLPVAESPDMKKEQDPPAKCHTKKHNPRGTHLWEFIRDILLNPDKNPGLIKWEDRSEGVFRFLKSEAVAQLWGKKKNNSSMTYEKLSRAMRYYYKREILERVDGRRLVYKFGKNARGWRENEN
In a few lines: as §1

In test [7] the target is SPI1 (Homo sapiens, UniProt P17947 1-270). The method, boiled down:
as §1

The target of test [8] is SPIB (Homo sapiens, UniProt Q01892 1-262). In a few lines: as §1
SPIB, sequence (Q01892 whole entry): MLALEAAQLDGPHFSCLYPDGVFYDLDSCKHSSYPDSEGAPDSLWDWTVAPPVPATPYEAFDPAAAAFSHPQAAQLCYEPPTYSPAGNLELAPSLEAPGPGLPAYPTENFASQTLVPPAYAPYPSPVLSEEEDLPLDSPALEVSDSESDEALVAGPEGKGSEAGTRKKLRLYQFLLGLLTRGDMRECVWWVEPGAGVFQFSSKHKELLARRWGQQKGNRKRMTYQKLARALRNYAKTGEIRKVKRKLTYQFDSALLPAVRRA
Test [9] deals with T6, ELK3 (Homo sapiens, UniProt P41970 1-407).
T6 sequence: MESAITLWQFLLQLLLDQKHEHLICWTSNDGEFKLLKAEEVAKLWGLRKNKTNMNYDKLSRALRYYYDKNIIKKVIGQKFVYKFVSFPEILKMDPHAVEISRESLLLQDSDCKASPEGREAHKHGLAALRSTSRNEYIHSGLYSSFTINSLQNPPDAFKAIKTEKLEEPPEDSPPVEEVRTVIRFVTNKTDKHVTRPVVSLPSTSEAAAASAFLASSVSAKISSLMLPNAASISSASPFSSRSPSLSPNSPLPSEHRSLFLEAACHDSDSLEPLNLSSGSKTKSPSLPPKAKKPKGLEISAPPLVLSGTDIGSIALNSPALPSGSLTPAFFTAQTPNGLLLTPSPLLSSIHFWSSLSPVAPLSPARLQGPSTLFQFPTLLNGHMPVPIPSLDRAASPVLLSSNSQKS
The method, boiled down: as §1

In test [10] the target is T7, FEV (Homo sapiens, UniProt Q99581 1-238).
T7 sequence: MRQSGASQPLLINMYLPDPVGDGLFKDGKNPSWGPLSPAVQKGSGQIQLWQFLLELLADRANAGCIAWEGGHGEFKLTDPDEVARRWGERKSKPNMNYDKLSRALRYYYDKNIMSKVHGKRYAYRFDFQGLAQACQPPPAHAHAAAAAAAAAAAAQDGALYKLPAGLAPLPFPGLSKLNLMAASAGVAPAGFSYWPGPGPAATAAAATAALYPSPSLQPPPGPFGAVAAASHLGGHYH
The method, boiled down:
as §1

In test [11] the target is ETV5 (Homo sapiens, UniProt P41161 1-510). In a few lines: as §1
ETV5, sequence (P41161 whole entry): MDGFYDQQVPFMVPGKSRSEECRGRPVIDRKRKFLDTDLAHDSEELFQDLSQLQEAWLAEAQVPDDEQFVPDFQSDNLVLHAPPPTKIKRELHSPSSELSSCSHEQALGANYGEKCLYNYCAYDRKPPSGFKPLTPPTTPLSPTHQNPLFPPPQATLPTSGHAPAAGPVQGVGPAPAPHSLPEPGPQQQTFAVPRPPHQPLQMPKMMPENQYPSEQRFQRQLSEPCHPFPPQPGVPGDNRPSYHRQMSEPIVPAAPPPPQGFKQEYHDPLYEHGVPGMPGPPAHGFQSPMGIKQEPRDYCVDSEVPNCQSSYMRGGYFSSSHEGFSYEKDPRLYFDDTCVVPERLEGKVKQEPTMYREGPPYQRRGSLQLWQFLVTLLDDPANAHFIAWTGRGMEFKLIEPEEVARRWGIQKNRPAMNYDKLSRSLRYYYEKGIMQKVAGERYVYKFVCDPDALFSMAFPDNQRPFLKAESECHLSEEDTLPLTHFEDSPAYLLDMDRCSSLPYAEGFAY
Test [12] addresses T8, SPIC (Homo sapiens, UniProt Q8N5J4 1-248).
T8 sequence: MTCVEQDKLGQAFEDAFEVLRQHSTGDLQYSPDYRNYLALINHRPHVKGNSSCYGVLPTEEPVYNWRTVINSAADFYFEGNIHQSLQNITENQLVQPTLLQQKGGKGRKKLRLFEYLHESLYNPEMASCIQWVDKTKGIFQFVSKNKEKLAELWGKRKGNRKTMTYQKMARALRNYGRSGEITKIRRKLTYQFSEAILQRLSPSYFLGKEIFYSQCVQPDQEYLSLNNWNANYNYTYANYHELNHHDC
The method, boiled down:
as §1

In test [13] the target is ELF4 (Homo sapiens, UniProt Q99607 1-663). In a few lines:
as §1

The target in test [14] is T9, ELK4 (Homo sapiens, UniProt P28324-2 1-405).
T9 sequence: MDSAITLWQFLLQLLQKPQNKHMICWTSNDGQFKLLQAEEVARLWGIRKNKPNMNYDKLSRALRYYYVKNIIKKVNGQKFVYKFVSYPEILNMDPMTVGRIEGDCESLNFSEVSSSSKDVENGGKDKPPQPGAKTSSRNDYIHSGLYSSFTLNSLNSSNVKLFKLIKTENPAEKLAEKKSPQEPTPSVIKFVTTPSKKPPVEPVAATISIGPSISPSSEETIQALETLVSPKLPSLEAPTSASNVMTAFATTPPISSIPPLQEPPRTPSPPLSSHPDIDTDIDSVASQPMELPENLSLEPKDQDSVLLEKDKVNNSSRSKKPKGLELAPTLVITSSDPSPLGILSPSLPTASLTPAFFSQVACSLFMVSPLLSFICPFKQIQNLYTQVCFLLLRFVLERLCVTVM
The method, boiled down: as §1

Test [15] has as its target T10, ETV2 (Homo sapiens, UniProt O00321 1-342).
T10 sequence: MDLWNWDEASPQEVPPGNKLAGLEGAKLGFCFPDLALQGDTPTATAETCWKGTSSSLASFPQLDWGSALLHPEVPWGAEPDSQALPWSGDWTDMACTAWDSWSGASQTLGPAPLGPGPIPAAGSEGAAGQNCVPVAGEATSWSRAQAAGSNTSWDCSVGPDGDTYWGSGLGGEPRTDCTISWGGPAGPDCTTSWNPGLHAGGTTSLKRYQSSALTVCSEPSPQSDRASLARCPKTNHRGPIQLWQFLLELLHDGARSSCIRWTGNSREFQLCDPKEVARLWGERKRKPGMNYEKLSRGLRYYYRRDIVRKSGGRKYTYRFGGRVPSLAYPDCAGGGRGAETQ
In a few lines: as §1

In test [16] the target is T11, ELF3 (Homo sapiens, UniProt P78545 1-371).
T11 sequence: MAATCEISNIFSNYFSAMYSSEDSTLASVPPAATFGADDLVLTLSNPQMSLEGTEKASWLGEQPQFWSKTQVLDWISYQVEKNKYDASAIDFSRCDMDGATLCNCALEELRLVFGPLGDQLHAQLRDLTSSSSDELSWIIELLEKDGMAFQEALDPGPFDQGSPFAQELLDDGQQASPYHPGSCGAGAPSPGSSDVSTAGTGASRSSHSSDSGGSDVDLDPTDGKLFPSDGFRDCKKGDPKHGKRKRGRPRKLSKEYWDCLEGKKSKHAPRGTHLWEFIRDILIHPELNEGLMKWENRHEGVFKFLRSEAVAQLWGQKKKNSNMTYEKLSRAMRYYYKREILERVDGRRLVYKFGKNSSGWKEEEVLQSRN
In a few lines: as §1

Test [17] has as its target ETV1 (Homo sapiens, UniProt P50549 1-477). In a few lines: as §1

ETV1, sequence (P50549 whole entry): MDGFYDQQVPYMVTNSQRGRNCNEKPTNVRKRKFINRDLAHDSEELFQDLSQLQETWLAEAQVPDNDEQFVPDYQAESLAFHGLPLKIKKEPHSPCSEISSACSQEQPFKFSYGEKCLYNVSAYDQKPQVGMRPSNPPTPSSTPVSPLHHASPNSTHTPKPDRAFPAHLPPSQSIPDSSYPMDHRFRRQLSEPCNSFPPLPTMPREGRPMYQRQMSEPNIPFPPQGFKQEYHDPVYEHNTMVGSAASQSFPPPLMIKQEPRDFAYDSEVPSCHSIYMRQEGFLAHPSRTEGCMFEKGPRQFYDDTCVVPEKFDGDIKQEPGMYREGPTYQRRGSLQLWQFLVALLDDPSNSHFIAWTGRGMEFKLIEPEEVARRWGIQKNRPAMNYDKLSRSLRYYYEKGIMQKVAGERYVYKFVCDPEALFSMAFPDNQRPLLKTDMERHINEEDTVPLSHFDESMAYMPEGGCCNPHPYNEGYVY
ELF4, sequence (Q99607 whole entry): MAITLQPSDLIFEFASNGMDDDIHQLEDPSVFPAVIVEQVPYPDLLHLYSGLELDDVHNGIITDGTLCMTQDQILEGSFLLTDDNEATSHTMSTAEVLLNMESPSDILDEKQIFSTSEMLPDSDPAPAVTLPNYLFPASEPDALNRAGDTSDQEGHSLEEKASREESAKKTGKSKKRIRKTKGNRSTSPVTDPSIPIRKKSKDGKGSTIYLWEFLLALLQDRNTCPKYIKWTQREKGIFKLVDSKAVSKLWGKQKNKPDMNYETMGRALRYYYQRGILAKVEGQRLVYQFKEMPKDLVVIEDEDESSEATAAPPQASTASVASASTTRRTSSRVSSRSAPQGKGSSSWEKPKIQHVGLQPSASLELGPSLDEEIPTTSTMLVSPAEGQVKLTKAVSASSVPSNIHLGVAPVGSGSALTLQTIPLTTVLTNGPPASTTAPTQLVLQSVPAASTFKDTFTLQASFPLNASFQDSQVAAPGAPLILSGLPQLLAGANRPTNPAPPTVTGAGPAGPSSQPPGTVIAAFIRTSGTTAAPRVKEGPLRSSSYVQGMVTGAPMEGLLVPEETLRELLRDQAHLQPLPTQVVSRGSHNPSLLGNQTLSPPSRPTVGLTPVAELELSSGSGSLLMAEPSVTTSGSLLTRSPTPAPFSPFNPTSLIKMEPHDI
ELF1, sequence (P32519 whole entry): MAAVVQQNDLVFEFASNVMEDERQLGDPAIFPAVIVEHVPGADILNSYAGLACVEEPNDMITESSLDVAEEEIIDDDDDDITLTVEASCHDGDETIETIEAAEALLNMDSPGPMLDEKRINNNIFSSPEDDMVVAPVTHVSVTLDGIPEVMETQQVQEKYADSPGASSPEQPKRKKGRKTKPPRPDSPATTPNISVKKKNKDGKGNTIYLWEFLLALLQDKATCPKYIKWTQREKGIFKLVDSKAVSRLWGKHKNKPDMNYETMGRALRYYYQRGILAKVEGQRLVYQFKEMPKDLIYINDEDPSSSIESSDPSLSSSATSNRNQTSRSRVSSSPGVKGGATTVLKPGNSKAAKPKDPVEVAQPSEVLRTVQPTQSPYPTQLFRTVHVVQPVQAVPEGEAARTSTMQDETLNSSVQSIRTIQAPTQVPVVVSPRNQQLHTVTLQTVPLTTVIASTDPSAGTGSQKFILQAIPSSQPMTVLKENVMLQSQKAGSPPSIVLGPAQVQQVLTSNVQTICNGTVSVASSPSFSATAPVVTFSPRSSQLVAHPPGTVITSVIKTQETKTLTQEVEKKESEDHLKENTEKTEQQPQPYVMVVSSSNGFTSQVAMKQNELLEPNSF

As to TGTCCG, the binding signal in test [1] was 1.47 fold enrichment (6-mer frequency, TF over GST control); in test [2] it was 1.42 fold enrichment (6-mer frequency, TF over GST control); in [3], 1.48 fold enrichment (6-mer frequency, TF over GST control); in test [4], 1.58 fold enrichment (6-mer frequency, TF over GST control); in test [5], 1.41 fold enrichment (6-mer frequency, TF over GST control); in [6], 1.42 fold enrichment (6-mer frequency, TF over GST control). For the same sequence, the binding signal in test [7] was 1.2 fold enrichment (6-mer frequency, TF over GST control); in test [8], 1.56 fold enrichment (6-mer frequency, TF over GST control); in test [9], 1.39 fold enrichment (6-mer frequency, TF over GST control); in [10] it was 1.61 fold enrichment (6-mer frequency, TF over GST control); in [11] it was 1.61 fold enrichment (6-mer frequency, TF over GST control); in test [12] it was 1.36 fold enrichment (6-mer frequency, TF over GST control). The binding signal in test [13] was 1.41 fold enrichment (6-mer frequency, TF over GST control); in test [14], 1.32 fold enrichment (6-mer frequency, TF over GST control); in [15], 1.29 fold enrichment (6-mer frequency, TF over GST control); in test [16] it was 1.48 fold enrichment (6-mer frequency, TF over GST control); in test [17], 1.6 fold enrichment (6-mer frequency, TF over GST control).

Take TTCAGT: the binding signal in test [1] was 1.07 fold enrichment (6-mer frequency, TF over GST control); in [2] it was 1.04 fold enrichment (6-mer frequency, TF over GST control); in test [3], 1.06 fold enrichment (6-mer frequency, TF over GST control); in test [4], 1.03 fold enrichment (6-mer frequency, TF over GST control); in [5] it was 1.09 fold enrichment (6-mer frequency, TF over GST control); in test [6] it was 1.04 fold enrichment (6-mer frequency, TF over GST control). Further, the binding signal in test [7] was 1.11 fold enrichment (6-mer frequency, TF over GST control); in test [8] it was 1 fold enrichment (6-mer frequency, TF over GST control); in test [9], 1.02 fold enrichment (6-mer frequency, TF over GST control); in [10], 1.01 fold enrichment (6-mer frequency, TF over GST control); in test [11], 1.05 fold enrichment (6-mer frequency, TF over GST control); in test [12], 1.11 fold enrichment (6-mer frequency, TF over GST control). The binding signal is 1.11 fold enrichment (6-mer frequency, TF over GST control) in test [13]; 1.1 fold enrichment (6-mer frequency, TF over GST control) in test [14]; 1.08 fold enrichment (6-mer frequency, TF over GST control) in test [15]; 1.08 fold enrichment (6-mer frequency, TF over GST control) in test [16]; 1.07 fold enrichment (6-mer frequency, TF over GST control) in test [17].
